# Only some compounds are listed: those with a hit (about 6.5% of all), similar ones and a draw of the others.
# FMDV inh: foot and mouth disease virus antiviral activity | FMDV antiviral cell-based qHTS | Potency, µM (doses to about 57.9 µM), for inactives: at the top dose activity change, negative = inhibition, hits mostly inhibitors | hit rate 1.2% among 410,000 | AID 1159524; calls by dose curve; tested in HEK293T cells; further: read-out not given here; potency means the concentration at half of the fitted maximal effect; nearly all actives have a fitted effect of over 45% in size
# VACV Venus inh: inhibitors of vaccinia virus (Venus reporter). Vaccinia virus Venus reporter expression, fluorescence. Potency, µM (series often up to 36.5 µM), inactives show top-dose activity change, negative = inhibition, usual class: inhibitors. hit rate 0.46% among 330,000; calls by dose curve; tested in A549 cells; further: potency means the concentration at half of the fitted maximal effect; nearly all actives have a fitted effect of over 30% in size
# Lassa entry inh: inhibitors of Lassa virus binding or cell entry | Lassa virus pseudotype entry inhibition, cell reporter | Potency, µM (titrated, usually from 37.9 µM), for the others: at the highest dose activity change, negative = inhibition, most hits filed as inhibitors | hit rate 1.2% among 300,000 | AID 540256; calls by dose curve; tested in HEK293 cells; further: potency means the concentration at half of the fitted maximal effect; nearly all actives have a fitted effect of over 50% in size
# HCMV inh: inhibitors of human cytomegalovirus. HFF cells, HCMV-luciferase reporter, 72 h; active compounds read low. activity change, negative = inhibition, % at 57.5 µM. hit rate 4.5% among 410,000; in the data active means activity change below about -60%; inconclusive means no clear call, values can overlap the other calls; inactive means above about -39%
#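 Two compound doses tested in HFFs infected with HCMV-luciferase, MOI 1 PFU/cell, 72 h at 37C. Lysate luminescence read with OneGlo; data normalized against buffer-only and 10uM Salinomycin inhibitor controls.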
# Vaccinia mCherry: vaccinia inhibition (mCherry reporter). Vaccinia virus mCherry reporter infection, fluorescence. Potency, µM (highest dose often 36.5 µM), without a hit: at the highest dose activity change, negative = inhibition, most hits filed as inhibitors. hit rate 0.63% among 310,000. AID 720579; calls by dose curve; tested in A549 cells; further: potency means the concentration at half of the fitted maximal effect; nearly all actives have a fitted effect of over 35% in size
# Marburg entry inh: inhibitors of Marburg virus binding or cell entry. Marburg virus pseudotyped entry inhibition, cell reporter. Potency, µM (series often up to 37.8 µM), without a hit: at the highest dose activity change, negative = inhibition, hits mostly inhibitors. hit rate 1.8% among 300,000; calls by dose curve; tested in HEK293 cells; further: potency means the concentration at half of the fitted maximal effect
# * hit, by the source's call; i = inactive; u = inconclusive; x = not tested or not shown; ! = not confirmed by another sample; [ ] = remark or other dose. On the % scale 0 is the no-effect control and ±100 the full control effect.
SMILES,FMDV inh,VACV Venus inh,Lassa entry inh,HCMV inh,Vaccinia mCherry,Marburg entry inh
CCCCn1c(O)c(C(CC)=Nc2ccc(C(=O)O)cc2)c(=O)[nH]c1=O,-2.3%,2.9%,-21.6%,19.5,-17.0%,25.8%
O=C(c1cn(-c2ccccc2)nc1-c1cccc(Br)c1)N1CCOCC1,4.5%,-12.9%,1.2%,-63.4*,-3.6%,u
O=C1/C(=C/c2ccccc2)CN(C(=O)CCN2CCOCC2)C/C1=C\c1ccccc1,8.91µM*,u,1.41µM*,-33.2,u,u
CCC(=O)NC1=C(NC(C)c2ccccc2)C(=O)c2ccccc2C1=O (centres undefined),-13.8%,4.6%,5.6%,-9.6,9.8%,1.1%
CC(C)c1nnc(NC(=O)CCS(=O)(=O)Cc2ccccc2)s1,-10.6%,-11.4%,0.1%[46.1 µM],8.0,-20.3%,3.8%[46.1 µM]
Cc1ccc2c(c1)c1c(n2CC(O)CNC2CCCCC2)CCCC1 (centres undefined),-26.5%,u,x,-104.5*,u,x
CCN(CC)CCCNC(=O)CNC(=O)c1nn(-c2ccc(OC)cc2OC)c(=O)c2ccccc12,-25.4%,-9.5%,x,u,-11.5%,x
COc1ccc2c(c1)C(C)=CC(C)(C)N2S(=O)(=O)c1ccc(Br)cc1,-17.1%,-13.2%,u,-79.8*,-4.6%,u
N#CC1(NC(=O)COC(=O)CCCN=C2NS(=O)(=O)c3ccccc32)CCCCC1,-10.6%,-7.2%,-1.7%,-4.7,-18.4%,17.0%[46.1 µM]
N#Cc1ccccc1Cn1c(=O)n(Cc2ccc(C(=O)NCc3ccco3)cc2)c(=O)c2sccc21,12.2%,-4.8%,-6.5%,-16.8,2.2%,10.6%
COc1cccc(C(=O)Nc2ccc(-n3nncc3-c3ccccc3)cc2)c1OC,-4.9%,-12.3%,-2.8%[46.1 µM],15.1,i,x
O=c1[nH]c2ccccc2n1C1CCN(CCCC(c2ccc(F)cc2)c2ccc(F)cc2)CC1,u,u,10.3µM*!,u,-13.9%,11.6µM*!
COc1cc2c(cc1OC)C(c1ccccc1)N(C(=O)c1ccccc1F)CC2 (centres undefined),-15.1%,x,x,3.1,x,x
COc1cc(C=C2C(=O)OC(c3ccccc3)OC2=O)cc(Br)c1O (centres undefined),10µM*,-5.2%,-23.0%[46.1 µM],3.1,i,12.1%[46.1 µM]
CCCc1nnc(NC(=O)c2nc(S(=O)(=O)Cc3cccc(C)c3)ncc2Cl)s1,28.2µM*,x,x,-100.9*,x,x
COc1cc(C(=O)NC2CC(C)CC(C)(C)C2)cc(OC)c1OC (centres undefined),0.0%,-11.0%,x,-22.9,i,x
COc1ccc(CCN2C(=O)C3C4C=CC(C3C2=O)C2C(=O)N(CCc3ccc(OC)c(OC)c3)C(=O)C42)cc1OC (centres undefined),u,x,u,-94.2*,x,-6.7%
O=C1c2ccccc2NC(c2cn[nH]c2-c2ccc(Cl)cc2)N1O (centres undefined),14.1µM*,-18.4%,u,-38.8,u,u
COc1ccc(C(=O)Nc2nnc(SCC(=O)NC3CC3)s2)cc1,5.9%,-8.0%,u,94.1,i,10µM*
C#CC[N+](C)(C)C(C#Cc1ccccc1)CC=C (centres undefined),22.6%,-27.2%,22.1%,-88.8*,-2.4%,-4.4%
O=c1[nH]c(-c2ccccn2)nc(C(F)(F)F)c1Br,-26.4%,-16.6%,u,25.2,11.2µM*,u
Cc1ccc(NS(=O)(=O)c2ccc(C(=O)NC3CCN(Cc4ccccc4)CC3)cc2)cc1,u,u,11.2µM*,-92.1*,u,u
CCc1nc2ccc(C(=O)NCc3ccc4c(c3)OCO4)cn2c1N(CCC(C)C)CCN(C)C,10.0%,-6.3%,x,-24.0,18.6%,x
CCn1cc(C(=O)NCc2ccc(C)cc2)c(=O)c2cc(S(=O)(=O)N3CCCCCC3)ccc21,-16.1%,-21.9%,6.31µM*,-14.3,u,x
CCn1nc(-c2ccc(C)cc2)nc2c(=O)n(C)c(=O)nc1-2,x,3.16µM*,x,x,2.51µM*,x
SMILES,FMDV inh,VACV Venus inh,Lassa entry inh,HCMV inh,Vaccinia mCherry,Marburg entry inh
CC(C)c1cc(C(N)=O)c(NC(=O)c2cccc(COc3ccc(Cl)cc3)c2)s1,-18.5%,-13.2%,u,12.3,-5.3%,3.16µM*
O=C(Nc1ccc(F)cc1F)c1cc(Cl)sc1Cl,36.0%,-7.4%,u,-34.8,-7.2%,u
CC(N)(C(=O)O)c1ccc(P(=O)(O)O)cc1 (centres undefined),-17.6%,-9.0%,x,x,-6.2%,x
COc1ccc(-n2c(-c3ccc(Br)cc3)c[n+]3c2CCC3)cc1,u,-3.4%,u,-92.3*,i,u
CCOC(=O)C1=C(C)NC(C)=C(C(=O)OCC)C1c1ccc(Br)o1,-29.9%,-19.0%,-3.0%,-79.1*,-13.3%,-44.3%
CC(C)OP(=O)(OC(C)C)C(Nc1ccc(C(=O)O)cc1)c1ccccc1 (centres undefined),-23.2%,x,x,-33.6,x,x
Cc1ccccc1N1CC(c2nc3ccccc3n2Cc2ccc(Br)cc2)CC1=O (centres undefined),0.0%,-20.7%,u,-77.7*,-11.7%,4.0%[46.1 µM]
COc1cc(CN2CCc3ccc(NC(=O)CCc4ccccc4OC)cc3C2)ccc1O,-0.7%,x,x,-10.2,x,x
Cc1cnc(NC(=O)c2ccc3c(c2)OCCO3)s1,10µM*,x,x,-79.7*,x,x
CCN(CC)S(=O)(=O)c1ccc2oc(SCC3CN=C(c4ccc(OC)cc4)S3)nc2c1 (centres undefined),u,x,u,-66.8*,x,-29.6%
Cc1ccc2sc(NC(=O)c3ccc4c(c3)OCCO4)nc2c1C,-13.5%,-5.2%[7.34 µM],18.6%[46.1 µM],65.9,2.5%[7.34 µM],x
CC(C)c1ccc(NC(=O)N2CCc3nc(NCc4cccc(Oc5ccccc5)c4)ncc3C2)cc1,-34.3%,-25.6%,x,-86.6*,-13.0%,x
c1ccc(Nc2nc(-c3ccccc3)nc3ccccc23)cc1,-20.4%,x,x,-21.7,x,x
Cc1ccc(/C=C2\SC(=S)N(CCCC(=O)NNC(=O)c3ccccc3O)C2=O)cc1,8.91µM*,x,x,-92.7*,x,x
COc1ccc(S(=O)(=O)N(C)c2ccc(C(=O)N3CCC(C(N)=O)CC3)cc2)cc1OC,-12.5%,-4.7%,8.5%,-100.4*,i,9.3%
CCc1nnc(NC(=O)c2ccc(Cl)c(S(=O)(=O)N3CCc4ccccc4C3)c2)s1,25.1µM*,3.1%,4.0%,u,-3.3%,3.9%
COC(=O)c1cccc(C(=O)N2CCc3c(cnc(C)c3CNC(=O)c3ccsc3)C2)c1,-11.9%,12.6%,x,x,-7.4%,x
C#CCn1cc(/C=C2\NC(=O)NC2=O)c2ccccc21,-4.2%,-20.2%,-5.6%[46.1 µM],-4.4,4.47µM*,u
Cc1cc(C(=O)N/N=C/c2cc(N=Nc3ccccc3)ccc2O)n[nH]1,9.6%,u,11.2µM*,x,u,0.501µM*
Cc1ccc(NC2=C(NC(=O)c3ccccc3)C(=O)c3ccccc3C2=O)cc1Cl,-26.7%,u,u,u,u,u
